Experimental findings from PubChem BioAssay are described below.

The source made the active and inactive calls.

In assay [1] the test system is Human papillomavirus type 1a protein E7 (residues 44-93). The assay is described as follows: small molecules binding HPV E7 44-93 – biochemical, small-molecule microarray, residues 44-93, 635 nm fluorescence, primary screen (AID 1108).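 Note: E7 fragment applied at 1 µg/mL in TBST for 1 h at 4 C; score combines spot fluorescence with its signal to noise ratio.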 Particulars: fluorescence 635 nm, higher = more signal.
Assay [2] is described as follows: hepatitis C replication reporter changes, two-sided – Huh7 cells, luciferase reporter, HCV replication inhibitor project, primary screen (AID 1109).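 Note: huh7 hepatoma cells harbouring a luciferase neomycin HCV replicon reporter; luciferase luminescence as measure of HCV replicon replication; test concentration not given here.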 The conditions noted are these: Huh7 HCV replicon luciferase reporter, 48 h; higher = more signal.
Assay [3] deals with Left-right determination factor 2 (Homo sapiens) (UniProt O00292). Put plainly: small molecules binding LEFTY2 protein – biochemical, small-molecule microarray, 635 nm fluorescence scan, primary screen (AID 1110). The conditions noted are these: higher = more signal.
For assay [4], the target named is Calmodulin-1 (Homo sapiens) (UniProt P0DP23). The assay is described as follows: small molecules binding calmodulin-1 with EGTA – biochemical, small-molecule microarray, Cy5-labelled CALM1, profiling panel (AID 1111).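 Note: labelled calmodulin applied in Tris saline Tween buffer holding calcium plus EGTA and DTT.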 The conditions noted are these: Cy5-CALM1 binding fluorescence, higher = more signal.
The target is the same in assay [5]. Put plainly: small molecules binding Ca-loaded calmodulin-1 – biochemical, small-molecule microarray, Cy5-labelled CALM1, plus calcium, artefact control for SMM control-protein annotation, profiling panel (AID 1112).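 Note: score merges spot fluorescence with signal to noise from triplicate slides.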 Particulars: Cy5-CALM1 binding fluorescence, higher = more signal.
Assay [6] in a line: probe aWnt5a binding to arrayed compounds – biochemical, biotinylated probe, 635/667 nm fluorescence, primary screen (AID 1113).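 Note: score merges 667 nm fluorescence intensity with signal-to-noise per printed feature.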 The conditions noted are these: small-molecule microarray, higher = more signal.
A short description of assay [7]: probe aShh binding to arrayed compounds – biochemical, biotinylated probe, 635/667 nm fluorescence, primary screen (AID 1114).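 Note: probe is biotin-labelled aShh protein from a stem cell growth factor screen; measures binding of labelled protein to compounds printed on the slide; score merges feature fluorescence at 667 nm with signal-to-noise.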 Particulars: small-molecule microarray, higher = more signal.
A short description of assay [8]: probe aNog binding to arrayed compounds – biochemical, biotinylated probe, 635/667 nm fluorescence, primary screen (AID 1115).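 Note: probe is biotinylated aNog protein used at 0.15 µg/mL for 1 h at 4 C; z-score combines 667 nm fluorescence of each spot with its signal to noise.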 Particulars: small-molecule microarray, higher = more signal.
The target of assay [9] is Torsin-1A-interacting protein 1 (Homo sapiens) (UniProt Q5JTV8). The assay is described as follows: compound microarray binding of lysate hLAP1 – cell lysate, small-molecule microarray, COS7 lysate, 635/667 nm fluorescence, primary screen (AID 1116). The conditions noted are these: 635 nm fluorescence, higher = more signal.
The target in assay [10] is Alpha-bungarotoxin (Bungarus multicinctus) (UniProt P60615). Put plainly: compounds binding labelled alpha-BTX control protein – biochemical, small-molecule microarray, Alexa647 label, 635/667 nm fluorescence, artefact control for SMM control protein annotation, profiling panel (AID 1117). The conditions noted are these: alpha-BTX-A647 binding fluorescence, higher = more signal.

In the next assay the target is Albumin (Bos taurus) (UniProt P02769). The assay is described as follows: compounds binding labelled BSA control protein – biochemical, small-molecule microarray, Alexa647 label, 635/667 nm fluorescence, artefact control for SMM control protein annotation, profiling panel (AID 1118).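 Note: score merges 667 nm emission intensity and signal-to-noise per printed compound spot.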 The conditions noted are these: BSA-A647 binding, fluorescence 635 nm, higher = more signal.

Assay [11] is described as follows: probe aXIP binding to arrayed compounds – biochemical, NeuroSMM set, 635/667 nm fluorescence, primary screen (AID 1119).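 Note: probe is the protein aXip251-270 applied at 1 µg/mL to compound-printed slides; binding of probe to printed compounds measured as 667 nm fluorescence plus signal to noise.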 Particulars: small-molecule microarray, higher = more signal, called active from +8 up or from −8 down.
Assay [12] can be described thus: probe aNOTCH3 binding on compound microarray – biochemical, small-molecule microarray, 635/667 nm fluorescence, primary screen (AID 1120).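 Note: probe is a biotin-tagged antibody raised against NOTCH3 rather than NOTCH3 protein; score merges spot fluorescence near 667 nm with spot signal to noise.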 The conditions noted are these: higher = more signal.
Assay [13] is described as follows: probe aNOTCH2 binding on compound microarray – biochemical, small-molecule microarray, 635/667 nm fluorescence, primary screen (AID 1121).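 Note: score merges feature fluorescence read at 667 nm with its signal to noise.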 Particulars: higher = more signal.
In assay [14] the target is Carbonic anhydrase 2 (Homo sapiens) (UniProt P00918). Put plainly: compounds binding carbonic anhydrase 2 – biochemical, small-molecule microarray, Alexa647-labelled CAII, profiling panel (AID 1122). The conditions noted are these: CAII-A647 binding fluorescence, higher = more signal.
Assay [15] in a line: COS7 lysate on small-molecule microarray, probe aHis, 635 nm (AID 1123).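 Note: z-score combines 667nm fluorescence intensity with signal-to-noise per printed compound spot.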 The conditions noted are these: COS7 cell lysate, fluorescence, higher = more signal.
A short description of assay [16]: probe aLAP1 signal on lysate-treated microarray – cell lysate, small-molecule microarray, COS7 lysate, primary screen (AID 1124).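 Note: lysate comes from COS7 cells expressing LAP1 and is applied at 0.3 µg/mL; score merges spot fluorescence near 667 nm with signal-to-noise over triplicate slides.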 The conditions noted are these: probe aLAP1, fluorescence, higher = more signal.
The next assay has as its system Sam68 (KHDRBS1). Put plainly: compounds binding KHDRBS1 protein – biochemical, small-molecule microarray, 635 nm fluorescence, primary screen (AID 1125).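 Note: score merges 667 nm channel intensity with signal to noise over triplicate slides.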 Particulars: higher = more signal.
Assay [17] has as its system Chordin-like protein 2 (CHRDL2). The assay is described as follows: compounds binding chordin-like 2 – biochemical, small-molecule microarray, 635 nm fluorescence, primary screen (AID 1126).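 Note: printed compound slides probed with Chrdl2 protein at 4 µg/mL for 1 h at 4 C; score merges 667 nm emission intensity with signal to noise over three replicate slides.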 The conditions noted are these: fluorescence 635 nm, higher = more signal.
Assay [18] has as its target Concanavalin-A (Canavalia ensiformis) (UniProt P02866). Put plainly: compounds binding concanavalin A lectin – biochemical, small-molecule microarray, Alexa647 label, 635 nm, artefact control for SMM control protein annotation, primary screen (AID 1127).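 Note: z combines 667 nm emission intensity with signal-to-noise across three replicate slides.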 The conditions noted are these: ConA-A647 binding fluorescence, higher = more signal.

Sequence of Albumin (Bos taurus) (P02769 whole entry, looked up): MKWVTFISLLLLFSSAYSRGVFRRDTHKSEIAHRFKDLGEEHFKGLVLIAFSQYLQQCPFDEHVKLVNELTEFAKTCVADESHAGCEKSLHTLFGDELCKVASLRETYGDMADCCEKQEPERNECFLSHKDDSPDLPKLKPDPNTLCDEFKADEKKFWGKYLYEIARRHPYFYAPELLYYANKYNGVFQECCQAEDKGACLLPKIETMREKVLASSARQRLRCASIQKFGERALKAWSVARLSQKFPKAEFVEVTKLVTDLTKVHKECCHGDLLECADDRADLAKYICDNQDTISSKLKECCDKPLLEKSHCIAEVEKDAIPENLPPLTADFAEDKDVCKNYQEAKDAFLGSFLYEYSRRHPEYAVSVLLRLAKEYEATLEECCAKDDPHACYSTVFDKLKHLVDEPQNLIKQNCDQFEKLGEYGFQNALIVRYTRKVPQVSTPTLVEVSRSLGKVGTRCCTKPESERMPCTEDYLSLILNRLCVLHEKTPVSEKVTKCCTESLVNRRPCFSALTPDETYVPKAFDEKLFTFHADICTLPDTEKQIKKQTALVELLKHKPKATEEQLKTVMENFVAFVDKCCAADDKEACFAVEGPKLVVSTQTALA
Sequence of Alpha-bungarotoxin (Bungarus multicinctus) (P60615 whole entry, looked up): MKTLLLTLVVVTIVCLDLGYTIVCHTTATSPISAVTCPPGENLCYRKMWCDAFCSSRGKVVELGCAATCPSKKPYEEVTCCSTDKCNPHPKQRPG
Sequence of Concanavalin-A (Canavalia ensiformis) (P02866 whole entry, looked up): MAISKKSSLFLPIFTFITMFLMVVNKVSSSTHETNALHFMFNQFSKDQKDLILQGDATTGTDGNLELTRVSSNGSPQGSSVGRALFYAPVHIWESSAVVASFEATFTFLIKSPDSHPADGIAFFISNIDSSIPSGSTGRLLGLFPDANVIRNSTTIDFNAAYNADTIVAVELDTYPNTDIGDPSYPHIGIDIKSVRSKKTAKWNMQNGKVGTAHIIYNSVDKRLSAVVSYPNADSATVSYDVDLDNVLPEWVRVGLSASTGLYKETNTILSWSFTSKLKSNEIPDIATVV
Sequence of Left-right determination factor 2 (Homo sapiens) (O00292 whole entry, looked up): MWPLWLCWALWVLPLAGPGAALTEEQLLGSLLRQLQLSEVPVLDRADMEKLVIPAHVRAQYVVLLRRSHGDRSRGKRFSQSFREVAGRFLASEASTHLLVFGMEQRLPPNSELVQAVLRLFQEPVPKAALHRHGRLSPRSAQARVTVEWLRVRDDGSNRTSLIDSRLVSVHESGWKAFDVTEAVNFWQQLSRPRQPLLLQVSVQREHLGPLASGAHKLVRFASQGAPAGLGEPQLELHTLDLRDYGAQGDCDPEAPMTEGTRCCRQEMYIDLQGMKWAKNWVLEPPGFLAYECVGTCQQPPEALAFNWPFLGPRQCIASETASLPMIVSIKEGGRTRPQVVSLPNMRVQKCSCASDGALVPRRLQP
Sequence of Torsin-1A-interacting protein 1 (Homo sapiens) (Q5JTV8 whole entry, looked up): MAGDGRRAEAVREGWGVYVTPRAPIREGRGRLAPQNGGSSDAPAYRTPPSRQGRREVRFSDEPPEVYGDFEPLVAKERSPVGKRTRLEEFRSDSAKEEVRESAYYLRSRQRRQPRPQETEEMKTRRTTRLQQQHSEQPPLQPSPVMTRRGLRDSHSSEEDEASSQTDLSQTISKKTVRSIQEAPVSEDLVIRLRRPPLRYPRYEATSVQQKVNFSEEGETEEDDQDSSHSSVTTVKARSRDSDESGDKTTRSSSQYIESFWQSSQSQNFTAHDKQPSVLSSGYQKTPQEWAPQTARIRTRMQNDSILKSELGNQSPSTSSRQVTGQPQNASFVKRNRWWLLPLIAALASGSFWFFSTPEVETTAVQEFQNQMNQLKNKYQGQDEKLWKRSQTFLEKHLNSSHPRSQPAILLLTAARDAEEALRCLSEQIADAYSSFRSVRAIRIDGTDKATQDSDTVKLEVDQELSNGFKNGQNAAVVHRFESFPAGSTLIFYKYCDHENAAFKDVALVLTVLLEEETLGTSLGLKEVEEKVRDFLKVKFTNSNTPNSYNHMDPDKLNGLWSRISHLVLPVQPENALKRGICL

With `CN1C(=O)C2C=CC(C(O)c3ccc(N(C)C)cc3)N(Nc3ccc([N+](=O)[O-])cc3[N+](=O)[O-])C2C1=O` (stereo not given), the composite z-score in [1] was 0.501; in assay [3] it was 0.371; in [4], 0.49; in assay [5] it was 0.697; in assay [6], 0.055; in [7] it was 0.446. In addition, the composite z-score in assay [8] was 1.7; in [9], 1; in [10], 0.988; in the assay with Albumin (Bos taurus), 0.944; in assay [12], 0.586; in assay [13], 0.0683. For the same compound, the composite z-score in assay [14] was 0.729; in [15], 2.72; in [16], 1.4; with Sam68 (KHDRBS1) it was 1.21; in assay [17], 0.556; in assay [18], 0.884. Also, in [2], the z-score was -0.353. The composite Z-score in assay [11] is -0.399 (inactive).

For the compound `COc1cc(CO)cc(I)c1O[C@H]1C=C(C(=O)NCCO)C[C@@H](NCCc2c[nH]c3ccccc23)[C@@H]1O`, the composite z-score in assay [1] was -0.552; in [3] it was 0.688; in assay [4], 0.228; in [5], -0.56; in assay [6] it was -0.0032; in [7] it was 0.116. The composite z-score was 0.758 in assay [8]; 0.762 in assay [9]; 0.988 in assay [10]; 0.544 in the assay with Albumin (Bos taurus); 0.124 in [12]; -0.121 in assay [13]. Also, the composite z-score is 0.412 in assay [14]; 0.414 in assay [15]; 0.128 in assay [16]; 1.12 in the assay with Sam68 (KHDRBS1); 0.685 in [17]; 0.649 in [18]. Moreover, the z-score in assay [2] is -2.76. Also, the composite Z-score in [11] is 0.256 (inactive).

Consider `CC(C)[C@H]1NC(=O)[C@@]23C(=O)N[C@@H](Cc4ccccc4)C2[C@H](C)[C@@]2(C)O[C@H]2C3/C=C/C/C=C\CNC(=O)[C@H](C)NC1=O` (stereo not given in full), for which the composite z-score in assay [1] was -0.473; in assay [3], -0.796; in assay [4] it was -0.703; in assay [5], -0.751; in assay [6], -0.284; in assay [7] it was -0.367. Further, the composite z-score was -0.32 in assay [8]; -0.198 in [9]; -1.12 in assay [10]; -0.255 in the assay with Albumin (Bos taurus); -0.25 in [12]; -0.218 in [13]. In addition, the composite z-score was 0.811 in assay [14]; -0.281 in [15]; -0.258 in assay [16]; -0.762 in the assay on Sam68 (KHDRBS1); -0.433 in [17]; -0.671 in assay [18]. Moreover, in [2], the z-score came out at 0.631. In addition, the composite Z-score in assay [11] was -0.0247 (inactive).

Take `CC(C)=C1C(=O)C(c2ccccc2)=C2CN3C(=O)N(CCc4ccccc4)C(=O)[C@]3(Cc3ccccc3)[C@H]21`: the composite z-score in assay [1] is -1.85; in assay [3], -1.54; in [4], 1.31; in [5] it was 0.197; in assay [6], -0.0384; in [7], 0.251. In addition, the composite z-score was -0.408 in assay [8]; -0.0829 in assay [9]; -0.496 in assay [10]; 0.0673 with Albumin (Bos taurus); -0.0209 in assay [12]; 0.224 in assay [13]. Moreover, the composite z-score is 0.204 in assay [14]; 0.572 in assay [15]; -0.14 in assay [16]; -1.59 in the assay with Sam68 (KHDRBS1); -2.04 in [17]; -1.18 in assay [18]. Moreover, the z-score in [2] stood at 0.219. Further, in [11], the composite Z-score was 0.548 (inactive).

Consider `Cc1ccc(N2C(=O)c3ccccc3[C@@H](C(=O)NCc3ccccc3)[C@@H]2c2ccc(CO)cc2)nc1`, for which the composite z-score in [1] was -0.752; in assay [3], -0.292; in [4] it was -0.869; in assay [5] it was -0.313; in [6] it was -0.148; in assay [7], 0.901. The composite z-score is -0.361 in [8]; 0.776 in [9]; -0.326 in assay [10]; -1.29 with Albumin (Bos taurus); -0.0328 in [12]; -0.0272 in assay [13]. Also, the composite z-score in assay [14] is 0.451; in assay [15] it was 3.91; in assay [16], -0.0641; in the assay on Sam68 (KHDRBS1), -0.931; in assay [17], 0.465; in assay [18], -1.28. Also, in assay [2], the z-score was -0.139. In assay [11], the composite Z-score was -0.816 (inactive).

Consider `C=CCNC(=O)[C@H]1[C@@H]2C(=O)O[C@@H](c3ccccc3)[C@@H](c3ccccc3)N2[C@@H](c2ccc(O)cc2)[C@]12C(=O)Nc1ccc(C#CCNC(N)=O)cc12`, for which the composite z-score in assay [1] was 0.0632; in assay [3] it was -0.84; in assay [4], -0.439; in assay [5] it was -0.0701; in [6], -0.161; in assay [7], -0.467. Besides, the composite z-score in assay [8] was 0.0863; in [9], 0.239; in assay [10], 0.543; with Albumin (Bos taurus) it was -0.273; in assay [12], -0.174; in assay [13] it was 0.12. For the same compound, the composite z-score is 0.78 in assay [14]; 0.789 in assay [15]; 0.0128 in [16]; 0.213 with Sam68 (KHDRBS1); -1.02 in [17]; -0.649 in assay [18]. The compound also had a z-score in assay [2] of 0.567. The composite Z-score in assay [11] was 0.593 (inactive).
